PubChem BioAssay AID1347426 (Functional Genomics Laboratory (NCATS/FGL), 2020)
About 1,400 (4.5%) of roughly 31,000 sequences were called active.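 Rule for the calls: active = median seed-adjusted z-score above 1 or below -1; inactive = the rest.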 The sample as a whole holds a higher share of actives than the screen did.

Experiment: Novel Modifiers of Survival Motor Neuron (SMN) Protein: Gene Identification via Genome-wide siRNA Screen;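 note: luminescence tracks full-length SMN protein made from the SMN2 reporter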
Conditions: HEK293T SMN2-luciferase reporter, siRNA knockdown, 72 h; actives lie on both sides
Summary of the method: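 Luciferase signal, proportional to full-length SMN made from an SMN2 cDNA reporter in stable HEK293T cells, was read 72 h after siRNA reverse transfection. Values were expressed as MAD scores after non-targeting-control normalization and log10 conversion; seed analysis flagged off-targets.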

| Sequence | median seed-adjusted z-score |
| --- | --- |
| CUACAGCCUAUAUAUGAAATT against FCRL1 | -0.873 (inactive) |
| GCAUAGGCCCAGUAACUUATT against SLC25A34 | -0.256 (inactive) |
| AGAUGUACCUGUUCGUGUATT against DNASE1L2 | -0.228 (inactive) |
| CCAAGACGAUGAGAGUAUATT against UGCGL2 | -0.456 (inactive) |
| CCUUCUAAUUCGCAAGGUATT against REL | -0.358 (inactive) |
| GAUUGUCAAUGGGUGUAUUTT against AOF1 | -0.211 (inactive) |
| CAAACCUAACUAUACAUAATT against ZNF107 | 0.0761 (inactive) |
| GCAAGACCGAAGUAAACUATT against GPX4 | -1.18 (active) |
| GAGUUCUACUUGUCCAAUUTT against ZDHHC20 | -0.936 (inactive) |
| CACUCGAAGCAGUUUGGAATT against SMS | 0.186 (inactive) |
| ACCUCGGACUGGUACAUGATT against SLC38A3 | -0.177 (inactive) |
| CAAGAUCAAGAGUUCCUGATT against CYP2B6 | 0.454 (inactive) |
| GCAAGGAGUAUAACAUGUATT against SKAP1 | -0.00637 (inactive) |
| GGUCAAUACACCUAAGAAATT against PRDX1 | 0.288 (inactive) |
| CAACUGCUACCUUAGCAUATT against RNF133 | 0 (inactive) |
| GGUUAAAAGUCGGUCCCAATT against SGCG | 0.886 (inactive) |
| CCAAUUCCAGGUUAACUUUTT against S100A7A | 0.212 (inactive) |
| AGAUACUGGUAUUGCUCGATT against SNRPB | -3.17 (active) |
| GCUGUUGACUCACAAUGAUTT against GCLM | 0.0509 (inactive) |
| CAGUUCCAGAUGAACCAUATT against DHDDS | 0.0122 (inactive) |
| AGAUGGAGUUUGAUCCUAATT against POLR2G | -4.19 (active) |
| CAAUGAAGAUAUGUUUAGATT against WBP5 | 0.452 (inactive) |
| GGCUGUACAUCUGGACCAATT against NFKBIE | -0.452 (inactive) |
| UCGAGCAACUUAUUCCAUATT against MED30 | -2.06 (active) |
| GGAUGCUGCUGAGAACUAUTT against PIK3R3 | -1.88 (active) |
| AGACCAAGAGCGCAUCAAATT against JUNB | -0.224 (inactive) |
| GCACUGAUGUAAAUUACUUTT against RAB6C | -1.08 (active) |
| AGGCCGCUGUGGACAUCAATT against CASKIN1 | 0.555 (inactive) |
| GGAACACUCAUGACUGUAATT against ZNF426 | 0.2 (inactive) |
